aSyn UTR act = Activators via SNCA 5'UTR binding, MLPCN. alpha-synuclein 5'UTR reporter, activators screen. activity score, % (tested at 7.5 µM), hits read low. 7.1% of 300,000 active. AID 1814, 2009; in the data active means activity score below about -60%
The depositor's hits bear a star. These entries were drawn from the full list.

For CC(C)c1ccc(OCc2nc(-c3ccccn3)no2)c(Br)c1 the results were aSyn UTR act -67*.
Clc1cnc(N/N=C/c2cccs2)c(Cl)c1 was read as aSyn UTR act -193*.
Screening CCn1c(C)nc2cc(C(=O)N/N=C/c3ccccc3C)ccc21 returned aSyn UTR act -142*.
For CCOC(=O)c1ccc(NC(=S)Nc2cccc(N)n2)cc1 the results were aSyn UTR act -147*.
O=c1oc(Nc2cccc(Cl)c2)nc2ccccc12 was read as aSyn UTR act -85*.
CC(Oc1ccc(Cl)cc1Cl)c1nc(-c2ccc(NC(=O)c3ccco3)cc2)no1 (stereo not given) was read as aSyn UTR act -147*.
For Cc1ccc(OCC(=O)Nc2ccc(F)cc2)cc1 the results were aSyn UTR act -96*.
Screening c1ccc(-c2nnc(-c3ccccn3)s2)nc1 returned aSyn UTR act 78.
`O=S(=O)(c1ccc(-c2nnc(SCc3nnc(-c4ccccc4)o3)o2)cc1)N1CCCC1` gave aSyn UTR act -117*.
Cc1ccccc1OCc1nc2ccccc2[nH]1 was read as aSyn UTR act -138*.
`COc1ccc(C(=O)/C=C/Nc2cccc(O)c2)cc1` gave aSyn UTR act -94*.
Cc1ccc(NC(=O)CN(C)C(=O)Cn2ncc(Cl)c(Cl)c2=O)cc1 was read as aSyn UTR act 82.
`CCN1/C(=C2/SC(=S)N(C)C2=O)C=Cc2cc(C)ccc21` gave aSyn UTR act -68*.
`COCc1cc(C)nc2sc(C(=O)Nc3cccc(OC)c3)c(N)c12` gave aSyn UTR act -192*.
Screening O=C(NC1CCCC1)c1cc2ccccc2o1 returned aSyn UTR act -107*.
For COc1ccc2nc(NC(=O)c3ccc(F)cc3)sc2c1 the results were aSyn UTR act -156*.
For Fc1cccc(Cl)c1CSc1nnc(-c2ccncc2)o1 the results were aSyn UTR act -109*.
Screening COc1ccccc1-c1ccc(SCc2ccccc2)nn1 returned aSyn UTR act -140*.
For Clc1ccc2nc(N3CCCCC3)[nH]c2c1 the results were aSyn UTR act -123*.
`O=C(Nc1ccc2c(c1)OCCO2)c1cccnc1` gave aSyn UTR act -141*.
`CCOC(=O)CNC(=O)c1ccc(OCC(F)(F)F)cc1` gave aSyn UTR act -76*.
`O=C(NCCc1c[nH]c2ccccc12)c1ccc2c(c1)OCO2` gave aSyn UTR act -142*.
For CN(C)c1ccc(N=Nc2cccc(F)c2)cc1 the results were aSyn UTR act -106*.
Screening N#Cc1cnn2c1nc(N1CCCCC1)c1ccccc12 returned aSyn UTR act 64.
`CCN(CC)c1ccc(/C=N/n2nnnc2N)c(O)c1` gave aSyn UTR act -89*.
Screening O=C(CCSc1ccc(Cl)cc1)N1CCOCC1 returned aSyn UTR act -69*.
For CCCCNC(=O)Nc1ccc(C2SCCS2)cc1 the results were aSyn UTR act -91*.
CC1c2cc3c(cc2CCN1C(=O)c1cccc(Cl)c1)OCCCO3 (stereo not given) was read as aSyn UTR act -65*.
`CCOC(=O)c1nn(-c2ccc(C)c(C)c2)c(=O)c2c(N)scc12` gave aSyn UTR act 46.
Screening Cc1cc(C)c(C)c(OCC(=O)O/N=C(\N)c2ccccn2)c1 returned aSyn UTR act -110*.
For CCc1nnc(NC(=O)c2ccc3c(c2)C(=O)N(C(C)(C)C)C3=O)s1 the results were aSyn UTR act -145*.
For O=C(O)c1cccc(COc2ccc3c(c2)CCC3)c1 the results were aSyn UTR act 81.
`CCn1c2ccccc2c2cc(NC(=O)CSc3nnc(-c4cccc(C)c4)o3)ccc21` gave aSyn UTR act -63*.
For COc1ccc2nc(SCC(=O)c3ccco3)[nH]c2c1 the results were aSyn UTR act -105*.
`Nc1c(-c2cccs2)cnn1-c1nc(-c2ccc(F)cc2)cs1` gave aSyn UTR act -124*.
c1ccc(-n2nc3c(ccc4cnnc43)[nH]2)cc1 was read as aSyn UTR act -129*.
Screening COc1cc(/C=N/NC(=O)c2ccncc2)ccc1OCC(=O)Nc1ccccc1 returned aSyn UTR act -100*.
COc1ccc(NC(=O)c2cc3c([nH]c4ccccc43)c(C)n2)cc1 was read as aSyn UTR act -84*.
Screening Cc1cccc2c1cnn2C(=O)Nc1ccc(Br)cc1F returned aSyn UTR act -156*.
Screening CN(C)C(=O)CSc1nnc(C23CC4CC(CC(C4)C2)C3)o1 returned aSyn UTR act -160*.
For Oc1csc(Cc2nc(-c3ccc4ccccc4c3)cs2)n1 the results were aSyn UTR act -236*.
For CCOc1ccc(-c2c(=O)n(OCc3ccc([N+](=O)[O-])cc3)c3ccccc3[n+]2[O-])cc1 the results were aSyn UTR act -178*.
For c1ccc(CCNc2ncnc3sccc23)nc1 the results were aSyn UTR act -86*.
Cc1ccc(-n2nnc(-c3cc4ccccc4n3C)n2)cc1 was read as aSyn UTR act -88*.
Cc1ccc(NC(=O)c2cc(F)c(F)cc2Cl)nc1 was read as aSyn UTR act -130*.
COc1ccccc1C1=NN(C(=S)Nc2ccccc2)C(c2ccco2)C1 (stereo not given) was read as aSyn UTR act -154*.
For COc1ccc(CCN2CCCC(CN(C)C(=O)c3cc(C)oc3C)C2)cc1 (stereo not given) the results were aSyn UTR act -149*.
Screening COC(=O)c1sc(NC(=O)Cc2cccs2)nc1C returned aSyn UTR act -69*.
Screening O=C(Nc1ccc(-c2nc3ccccc3[nH]2)cc1)c1ccc2c(c1)OCO2 returned aSyn UTR act -102*.
C=CC[n+]1c(/C=C2\C=Cc3cc(C)ccc3N2CC)ccc2ccccc21 was read as aSyn UTR act 67.
`Cc1ccc(C2/C(=C(/O)c3cnn(-c4ccccc4)c3C)C(=O)C(=O)N2CCN2CCOCC2)o1` (stereo not given) gave aSyn UTR act -121*.
Screening COc1ccc(-c2cc(C(=O)N3CCN(c4ccccn4)CC3)c3ccccc3n2)cc1 returned aSyn UTR act -140*.
Screening CC(NC(=O)c1ccc([N+](=O)[O-])o1)C12CC3CC(CC(C3)C1)C2 (stereo not given) returned aSyn UTR act -168*.
`CCn1c(SCc2nc3ccccc3s2)nnc1-c1ccccc1` gave aSyn UTR act -117*.
For CNc1ncc(C(=O)c2ccccc2)s1 the results were aSyn UTR act -66*.
CC1(C)CC(=O)C=C(c2ccc3[nH]ccc3c2)C1 was read as aSyn UTR act -65*.
For O=C(Nc1nnc(SCc2ccccc2)s1)C1=COCCO1 the results were aSyn UTR act -72*.
`O=c1sc2ccccc2n1CCCOc1ccccc1` gave aSyn UTR act -137*.
`CC(C)=CC(=O)Nc1nnc(-c2cccnc2)s1` gave aSyn UTR act -67*.
Screening CC(C)Oc1ccc(C2c3c(oc4ccccc4c3=O)C(=O)N2CCCN2CCOCC2)cc1 (stereo not given) returned aSyn UTR act -76*.
Cc1cc2n(n1)SC(Nc1cccc3ccccc13)N2 (stereo not given) was read as aSyn UTR act -94*.
`Cc1oc(=O)c(NC(=O)c2cccc(Cl)c2)cc1C(=O)c1ccccc1` gave aSyn UTR act -237*.
For COc1ccc2c(c1)CCC/C2=N\Nc1nc(C(=O)NN)cs1 the results were aSyn UTR act -92*.
For Cc1cccc(NC2=C(NC(=O)c3ccccc3)C(=O)c3ccccc3C2=O)c1 the results were aSyn UTR act -102*.
O=C(NCc1cccnc1)c1ccc(-c2cc3ccccc3oc2=O)cc1 was read as aSyn UTR act -139*.
Screening CC(=O)c1cccc(NC(=O)Nc2ccc3c(c2)CCC3)c1 returned aSyn UTR act -91*.
Screening CCOC(=O)N1CCN(C(=O)c2cc(COc3ccc(OC)cc3Cl)on2)CC1 returned aSyn UTR act -62*.
Screening Cc1ccc(C)c(NC(=S)NNC(=O)c2csc(C)c2C)c1 returned aSyn UTR act -92*.
